Data reported in PubChem BioAssay (NCI).
This is part of a sample that, as a whole, favours compounds with a hit. Of some 79,000 tested, about 15% had one in any assay. The source made the active and inactive calls. Cut-off read from the data, not from the text of the source: active = growth inhibition above about 70%; inactive = the rest.

Assays:
[1] = NCI Yeast Anticancer Drug Screen. Data for the rad52 strain (AID 147);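 note: 0% = growth of vehicle-treated control cultures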; conditions: S. cerevisiae rad52 mutant growth inhibition, hits give high values
Procedure, shortened: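 The repair-mutant yeast strain was incubated with compounds, then growth was read and inhibition derived relative to vehicle.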

[2] = NCI Yeast Anticancer Drug Screen. Data for the rad50EPP+ strain (AID 151);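 note: 0% = growth of vehicle-treated control cultures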; conditions: S. cerevisiae rad50 mutant strain, hits give high values
Procedure, shortened: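 Vehicle-normalised growth inhibition; rad50EPP+ yeast strain, altered in DNA damage repair, compound-treated.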

[3] = NCI Yeast Anticancer Drug Screen. Data for the mgt1 strain (AID 153); conditions: S. cerevisiae mgt1 mutant growth inhibition, hits give high values
Procedure, shortened: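 Vehicle-normalized growth inhibition is determined in mgt1 yeast, a strain selected for a defined alteration in DNA repair or cell cycle control.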

[4] = NCI Yeast Anticancer Drug Screen. Data for the rad50 strain (AID 155);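 note: 0% = growth of vehicle-only cultures of the same strain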; conditions: S. cerevisiae rad50 strain growth inhibition, hits give high values
Procedure, shortened: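 Genetically altered yeast (DNA repair pathway); compound treatment; growth inhibition vs vehicle ctrl.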

[5] = NCI Yeast Anticancer Drug Screen. Data for the mec2-1 strain (AID 157); conditions: S. cerevisiae mec2-1 strain, hits give high values
Procedure, shortened: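 Mutant yeast (mec2-1) grown with compound; growth inhibition relative to vehicle control reported.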

[6] = NCI Yeast Anticancer Drug Screen. Data for the sgs1 mgt1 strain (AID 161);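 note: 0% = growth of cultures given vehicle only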; conditions: S. cerevisiae sgs1 mgt1 strain, hits give high values
Procedure, shortened: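 Compounds are added to genetically altered yeast, and growth is compared with cultures given vehicle alone to give percent inhibition.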

[7] = NCI Yeast Anticancer Drug Screen. Data for the CLN2oe strain (AID 163);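 note: 0% = growth of vehicle-only control cultures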; conditions: S. cerevisiae CLN2oe strain, hits give high values
Procedure, shortened: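 Compounds are applied to yeast harbouring a defined cell-cycle control change; reduced growth compared with vehicle-treated controls gives the value.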

[8] = NCI Yeast Anticancer Drug Screen. Data for the cln2 rad14 strain (AID 165);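 note: 0% = growth equal to vehicle treated cultures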; conditions: S. cerevisiae cln2 rad14 strain, hits give high values
Procedure, shortened: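 Readout is yeast growth inhibition versus vehicle-treated controls, using a strain with cln2 and rad14 alterations exposed to compound.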

[9] = NCI Yeast Anticancer Drug Screen. Data for the bub3 strain (AID 167); conditions: S. cerevisiae bub3 mutant strain, hits give high values
Procedure, shortened: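 Yeast carrying a defined mutation is treated with each compound, and growth is compared with that of vehicle-exposed cells to give inhibition.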

[10] = NCI Yeast Anticancer Drug Screen. Data for the wt2 strain (AID 169);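 note: 0% = growth of vehicle-treated yeast cultures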; conditions: S. cerevisiae wt2 strain growth inhibition, hits give high values
Procedure, shortened: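 Against vehicle-treated controls, the growth of yeast exposed to each compound was compared, and the inhibition was recorded.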

[11] = NCI Yeast Anticancer Drug Screen. Data for the mlh1 strain (AID 171);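 note: 0% = growth of vehicle-treated control cultures of the same strain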; conditions: S. cerevisiae mlh1 strain growth inhibition, hits give high values
Procedure, shortened: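 Measured: yeast growth. Reference: vehicle-treated controls. Organism: strain with a defined alteration affecting DNA damage repair or cell cycle control, treated with compound.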

[12] = NCI Yeast Anticancer Drug Screen. Data for the mlh1 rad18 strain (AID 175); conditions: S. cerevisiae mlh1 rad18 strain growth inhibition, hits give high values
Procedure, shortened: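 Genetically defined yeast (DNA repair-deficient) exposed to compounds; growth inhibition determined relative to vehicle.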

[13] = NCI Yeast Anticancer Drug Screen. Data for the rad18 strain (AID 177); conditions: S. cerevisiae rad18 mutant growth inhibition, hits give high values
Procedure, shortened: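 Vehicle-treated cultures served as the baseline for scoring compound-induced growth inhibition in DNA-repair-mutant yeast.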

[14] = NCI Yeast Anticancer Drug Screen. Data for the rad14 strain (AID 159);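 note: 0% = growth of vehicle-treated control cultures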; conditions: S. cerevisiae rad14 strain growth inhibition, hits give high values
Procedure, shortened: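 Test compounds were applied to a repair-deficient yeast strain. Its growth was then compared with that of cultures given vehicle alone, and inhibition was expressed relative to those controls.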

[15] = NCI Yeast Anticancer Drug Screen. Data for the sgs1 strain (AID 173);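 note: 0% = growth of vehicle-only control cultures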; conditions: S. cerevisiae sgs1 mutant, hits give high values
Procedure, shortened: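 Each compound was added to cultures of the altered yeast strain. Growth was recorded, and inhibition was derived by comparison with vehicle controls.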

[16] = at 5.0 µM (retest, dose inferred, filed as 0.5)
[17] = at 50.0 µM (retest, dose inferred, filed as 5.0)

Measured: growth inhibition

FC(F)(F)c1cc(NC(=S)N2c3ccccc3-n3cccc3C2c2cccnc2)cc(C(F)(F)F)c1 (stereo unspecified)
inactive: [1]; at 1.2 µM -3% | [1]; at 3.7 µM -5% | [1]; at 11.0 µM -9% | [1]; at 33.0 µM -3% | [1]; at 100.0 µM -4% | [2]; at 1.2 µM 1% | [2]; at 3.7 µM 6% | [2]; at 11.0 µM 18% | [2]; at 33.0 µM 42% | [2]; at 100.0 µM 57% | [3]; at 1.2 µM -10% | [3]; at 3.7 µM -5% | [3]; at 11.0 µM -17% | [3]; at 33.0 µM -36% | [3]; at 100.0 µM -17% | [4]; at 1.2 µM -13% | [4]; at 3.7 µM -3% | [4]; [16] 10% | [4]; at 11.0 µM 9% | [4]; at 33.0 µM 3% | [4]; [17] 57% | [4]; at 100.0 µM 2% | [5]; at 1.2 µM -5% | [5]; at 3.7 µM -4% | [5]; [16] -6% | [5]; at 11.0 µM -2% | [5]; at 33.0 µM -1% | [5]; [17] 51% | [5]; at 50.0 µM 47.1% | [5]; at 100.0 µM -1% | [6]; [16] -3% | [6]; [17] 69% | [6]; at 50.0 µM 44.5% | [7]; at 1.2 µM -3% | [7]; at 3.7 µM -2% | [7]; at 11.0 µM 2% | [7]; at 33.0 µM -1% | [7]; at 100.0 µM -5% | [8]; [16] -10% | [8]; [17] 21% | [8]; at 50.0 µM 43.6% | [9]; at 1.2 µM -1% | [9]; at 3.7 µM -5% | [9]; [16] -3% | [9]; at 11.0 µM -5% | [9]; at 33.0 µM -4% | [9]; [17] 45% | [9]; at 50.0 µM 26.4% | [9]; at 100.0 µM -9% | [10]; at 1.2 µM -2% | [10]; at 3.7 µM -3% | [10]; at 11.0 µM -2% | [10]; at 33.0 µM -1% | [10]; at 100.0 µM 2% | [11]; at 1.2 µM -2% | [11]; at 3.7 µM -1% | [11]; at 11.0 µM -4% | [11]; at 33.0 µM -4% | [11]; at 100.0 µM 6% | [12]; [16] -7% | [12]; [17] 69% | [13]; at 1.2 µM -1% | [13]; at 3.7 µM -6% | [13]; at 11.0 µM 0% | [13]; at 33.0 µM -2% | [13]; at 100.0 µM -2%
active: [4]; at 50.0 µM 74.7% | [12]; at 50.0 µM 70.7%

CC(/C=C/c1ccc(Cl)cc1)=N\NC(=S)NCC(C)C
inactive: [1]; at 1.2 µM -1% | [1]; at 3.7 µM -4% | [1]; at 11.0 µM 4% | [1]; at 33.0 µM 5% | [1]; at 100.0 µM 33% | [2]; at 1.2 µM -3% | [2]; at 3.7 µM -5% | [2]; at 11.0 µM 10% | [2]; at 33.0 µM 12% | [2]; at 100.0 µM 28% | [3]; at 1.2 µM -6% | [3]; at 3.7 µM -2% | [3]; at 11.0 µM -4% | [3]; at 33.0 µM 8% | [3]; at 100.0 µM 35% | [4]; at 1.2 µM -1% | [4]; at 3.7 µM 1% | [4]; [16] 1% | [4]; at 11.0 µM 4% | [4]; at 33.0 µM 11% | [4]; [17] 42% | [4]; at 50.0 µM 39.8% | [4]; at 100.0 µM 34% | [5]; at 1.2 µM -2% | [5]; at 3.7 µM -3% | [5]; [16] -9% | [5]; at 11.0 µM -4% | [5]; at 33.0 µM -1% | [5]; [17] 7% | [5]; at 50.0 µM 66.7% | [5]; at 100.0 µM 30% | [14]; at 1.2 µM 1% | [14]; at 3.7 µM -1% | [14]; at 11.0 µM -2% | [14]; at 33.0 µM 5% | [14]; at 100.0 µM 24% | [6]; [16] 46% | [7]; at 1.2 µM 0% | [7]; at 3.7 µM -8% | [7]; at 11.0 µM -8% | [7]; at 33.0 µM 5% | [7]; at 100.0 µM 28% | [8]; [16] 3% | [8]; [17] 37% | [8]; at 50.0 µM 17.6% | [9]; at 1.2 µM -1% | [9]; at 3.7 µM -1% | [9]; [16] 27% | [9]; at 11.0 µM -6% | [9]; at 33.0 µM 5% | [9]; [17] 68% | [9]; at 100.0 µM 37% | [10]; at 1.2 µM -7% | [10]; at 3.7 µM -5% | [10]; at 11.0 µM -12% | [10]; at 33.0 µM -2% | [10]; at 100.0 µM 24% | [11]; at 1.2 µM -3% | [11]; at 3.7 µM -5% | [11]; at 11.0 µM -3% | [11]; at 33.0 µM 7% | [11]; at 100.0 µM 36% | [15]; at 1.2 µM -13% | [15]; at 3.7 µM -8% | [15]; at 11.0 µM -6% | [15]; at 33.0 µM 7% | [15]; at 100.0 µM 34% | [12]; [16] 32% | [12]; [17] 64% | [13]; at 1.2 µM -7% | [13]; at 3.7 µM -4% | [13]; at 11.0 µM -1% | [13]; at 33.0 µM 3% | [13]; at 100.0 µM 32%
active: [6]; [17] 72% | [6]; at 50.0 µM 77.8% | [9]; at 50.0 µM 85.4% | [12]; at 50.0 µM 77.3%

CCCCCCCCCCCCCC[N+](C)(CC(=O)[O-])Cc1ccccc1 (stereo unspecified)
active: [1]; at 11.0 µM 99% | [1]; at 33.0 µM 98% | [1]; at 100.0 µM 99% | [2]; at 11.0 µM 99% | [2]; at 33.0 µM 99% | [2]; at 100.0 µM 98% | [3]; at 11.0 µM 100% | [3]; at 33.0 µM 99% | [3]; at 100.0 µM 99% | [4]; at 11.0 µM 99% | [4]; at 33.0 µM 99% | [4]; [17] 99% | [4]; at 50.0 µM 98.8% | [4]; at 100.0 µM 99% | [5]; at 11.0 µM 99% | [5]; at 33.0 µM 99% | [5]; [17] 100% | [5]; at 50.0 µM 99.1% | [5]; at 100.0 µM 99% | [14]; at 11.0 µM 100% | [14]; at 33.0 µM 99% | [14]; at 100.0 µM 99% | [6]; [17] 99% | [6]; at 50.0 µM 98.8% | [7]; at 11.0 µM 99% | [7]; at 33.0 µM 99% | [7]; at 100.0 µM 99% | [9]; at 11.0 µM 99% | [9]; at 33.0 µM 99% | [9]; [17] 99% | [9]; at 50.0 µM 98.9% | [9]; at 100.0 µM 98% | [11]; at 11.0 µM 99% | [11]; at 33.0 µM 99% | [11]; at 100.0 µM 99% | [15]; at 11.0 µM 99%
inactive: [1]; at 1.2 µM 2% | [1]; at 3.7 µM 23% | [2]; at 1.2 µM 5% | [2]; at 3.7 µM 32% | [3]; at 1.2 µM 2% | [3]; at 3.7 µM 26% | [4]; at 1.2 µM 8% | [4]; at 3.7 µM 50% | [4]; [16] 8% | [5]; at 1.2 µM -2% | [5]; at 3.7 µM 3% | [5]; [16] 32% | [14]; at 1.2 µM 10% | [14]; at 3.7 µM 30% | [6]; [16] 13% | [7]; at 1.2 µM 5% | [7]; at 3.7 µM 19% | [9]; at 1.2 µM -1% | [9]; at 3.7 µM 10% | [9]; [16] 2% | [11]; at 1.2 µM 2% | [11]; at 3.7 µM 31% | [15]; at 1.2 µM 2% | [15]; at 3.7 µM 30%
